The values that follow come from PubChem BioAssay (Tox21).

Assay [1] in a line: cAMP Responsive Elements (CRE) small molecule antagonists, cell-based qHTS assay: qHTS cell viability counter screen (AID 2060913). Also: nearly all actives have a fitted effect of over 40% in size. In a few lines: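 Cytotoxicity read in the same wells as the CRE-bla HEK293T antagonist assay: after 3 h compound with 0.25 uM NKH477 final and 2 h beta-lactamase substrate, CellTiter-Glo luminescence measured.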
Assay [2] in a line: cAMP Responsive Elements (CRE) small molecule agonists, cell-based qHTS assay: qHTS cell viability counter screen (AID 2060914). Also: nearly all actives have a fitted effect of over 50% in size. Put shortly: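 Cytotoxicity counter screen multiplexed with the CRE-bla reporter assay in HEK 293T cells: 3 h compound exposure at 37 °C, followed by CellTiter-Glo luminescence measured in the same wells.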
In general terms: qHTS replaces the single test concentration by a dilution series.

Results filed as inconclusive are left out. A number with no mark means an inactive call. Activity calls are given as the source filed them. Calls follow the shape of the dose curve; as a rule, active = well fitted cell-killing curve with a large enough effect in the repeat runs; inconclusive = weak or mixed curves, or effect the other way; inactive = flat fitted curve, though single readings scatter.
% is scaled to controls: 0 for no effect and ±100 for the full control effect.

`CC(C)(C)c1ccc(C=O)cc1`: the Potency result in assay [1] and in assay [2] was “inactive” throughout.
On to `COC(=O)CC(C)=O`, for which the Potency entry in assay [1] and in assay [2] was “inactive” each time.
Take `C[Si](C)(CCCN)O[Si](C)(C)CCCN`: the Potency result in assay [1] and in assay [2] was “inactive” in each case.
Turning to `CC(=O)Oc1ccc(C(=C2CCCCC2)c2ccc(OC(C)=O)cc2)cc1`, the Potency entry in assay [1] and in assay [2] was “inactive” in each case.
As to `CC(=O)OC1CC(C)OC(C)O1` (stereo unspecified), the Potency entry in assay [1] and in assay [2] was “inactive” in each case.
For the molecule `CCCCC(CC)COC(=O)CCCCCCCCC(=O)OCC(CC)CCCC` (stereo unspecified), the Potency entry in assay [1] and in assay [2] was “inactive” throughout.
Take `CCCCCOc1ccccc1/C(=C\SC)n1ccnc1`: the Potency entry in assay [1] and in assay [2] was “inactive” throughout.
Take `N#Cc1ccc(C/C(=N/NC(=O)Nc2ccc(OC(F)(F)F)cc2)c2cccc(C(F)(F)F)c2)cc1`: the Potency result in assay [1] and in assay [2] was “inactive” in each case.
Consider `CCCCCCCCCCCCCCCCN(C)C`, for which the viability change, negative = cytotoxic in assay [1] is -5.89% [at 8.39 µM]. The activity change, negative = cytotoxicity in assay [2] was -12.8% [at 8.39 µM].
On to `CCCCCOC(=O)CCCC`, for which the Potency entry in assay [1] and in assay [2] was “inactive” throughout.
As for `COC(=O)c1cccc(Cl)c1`, the Potency entry in assay [1] and in assay [2] was “inactive” each time.
Turning to `CC(=O)NCCCCCC(=O)O`, the Potency result in assay [1] and in assay [2] was “inactive” in each case.
As for `C1OCOCO1`, the Potency entry in assay [1] and in assay [2] was “inactive” in each case.
Take `Cc1ccc(C(C)c2ccc(C)c(C)c2)cc1C`: the Potency result in assay [1] and in assay [2] was “inactive” in each case.
In the case of `CC1(C)C(=O)N(Br)C(=O)N1Cl`, the Potency result in assay [1] and in assay [2] was “inactive” in each case.
With `CC(C)c1c(C(=O)Nc2ccccc2)c(-c2ccccc2)c(-c2ccc(F)cc2)n1CC[C@@H](O)C[C@@H](O)CC(=O)O`, the Potency entry in assay [1] and in assay [2] was “inactive” throughout.
Consider `Cc1ccc(S(=O)(=O)O)cc1`, for which the Potency result in assay [1] and in assay [2] was “inactive” throughout.
For `CCn1c(=O)c2c(nc(/C=C/c3ccc(OC)c(OC)c3)n2C)n(CC)c1=O`, the Potency result in assay [1] and in assay [2] was “inactive” throughout.
For the molecule `CC(=O)S[C@@H]1CC2=CC(=O)CC[C@]2(C)[C@H]2CC[C@@]3(C)[C@@H](CC[C@@]34CCC(=O)O4)[C@H]12`, the Potency entry in assay [1] and in assay [2] was “inactive” throughout.
For `Oc1ccc(OCc2ccccc2)cc1`, the Potency entry in assay [1] and in assay [2] was “inactive” each time.
With `[Cl][Nd]([Cl])[Cl]`, the Potency entry in assay [1] and in assay [2] was “inactive” each time.
As to `C[C@H](CN1CCCC1)C(=O)c1ccc(C(F)(F)F)cc1`, the Potency result in assay [1] and in assay [2] was “inactive” each time.
In the case of `CCC1OCC(COc2ccc(Oc3ccccc3)cc2)O1` (stereo unspecified), the Potency result in assay [1] and in assay [2] was “inactive” in each case.
Consider `Nc1ccc(N=Nc2ccccc2)c(N)n1`, for which the Potency entry in assay [1] and in assay [2] was “inactive” each time.
For `CC1COc2c(N3CCN(C)CC3)c(F)cc3c(=O)c(C(=O)O)cn1c23` (stereo unspecified), the Potency entry in assay [1] and in assay [2] was “inactive” throughout.
As to `COc1cc(C(=O)OC(COCCC(C)C)CN2CCOCC2)cc(OC)c1OC` (stereo unspecified), the Potency entry in assay [1] and in assay [2] was “inactive” in each case.
`Clc1ccccn1`: the Potency entry in assay [1] and in assay [2] was “inactive” each time.
For the molecule `CC(C)c1ccc2cc(C(C)C)ccc2c1`, the Potency result in assay [1] and in assay [2] was “inactive” in each case.
Regarding `CC(=O)OCC1=C(C(=O)O)N2C(=O)[C@@H](NC(=O)CSc3ccncc3)[C@H]2SC1`, the Potency result in assay [1] and in assay [2] was “inactive” throughout.
Take `O=C(O)C(c1ccc(Cl)cc1)c1ccc(Cl)cc1`: the Potency entry in assay [1] and in assay [2] was “inactive” throughout.
`CCc1nn(CCCN2CCN(c3cccc(Cl)c3)CC2)c(=O)n1CCOc1ccccc1`: the Potency result in assay [1] and in assay [2] was “inactive” throughout.
`Nc1cc([N+](=O)[O-])ccc1Cl`: the Potency entry in assay [1] and in assay [2] was “inactive” in each case.
Turning to `O=C(Nc1ccc([N+](=O)[O-])cc1)Nc1ccc([N+](=O)[O-])cc1`, the Potency entry in assay [1] and in assay [2] was “inactive” throughout.
For `CCC(CC)C(=O)O`, the Potency result in assay [1] and in assay [2] was “inactive” each time.
In the case of `CC(C)NC(=O)c1ccc(C=O)cc1`, the Potency entry in assay [1] and in assay [2] was “inactive” throughout.
Regarding `COc1ccc2cc(C=O)ccc2c1`, the Potency result in assay [1] and in assay [2] was “inactive” throughout.
Consider `CC(C=O)Cc1ccc(C(C)C)cc1` (stereo unspecified), for which the Potency entry in assay [1] and in assay [2] was “inactive” in each case.
Regarding `C[Si]1(C)O[Si](C)(C)O[Si](C)(C)O[Si](C)(C)O1`, the Potency entry in assay [1] and in assay [2] was “inactive” in each case.
Turning to `CCCCCCCCCCCCCCCCCCN(C)C`, the Potency result in assay [1] and in assay [2] was “inactive” throughout.
On to `NC(N)=S`, for which the Potency result in assay [1] and in assay [2] was “inactive” each time.
On to `Oc1ccccc1F`, for which the Potency entry in assay [1] and in assay [2] was “inactive” each time.
As to `CC1COc2ccccc2N1C(=O)C(Cl)Cl` (stereo unspecified), the Potency entry in assay [1] and in assay [2] was “inactive” each time.
With `CC[C@H](C)[C@@H](C(=O)O)n1sc2ccccc2c1=O`, the Potency result in assay [1] and in assay [2] was “inactive” in each case.
Take `Oc1c(I)cc(Cl)c2cccnc12`: the Potency entry in assay [1] and in assay [2] was “inactive” in each case.
Take `Cc1cc2c(OCC(CNC(C)(C)C)OC(=O)c3ccccc3)cccc2[nH]1` (stereo unspecified): the Potency result in assay [1] and in assay [2] was “inactive” in each case.
With `c1ccc2c(c1)CCc1ccccc1N2`, the Potency entry in assay [1] and in assay [2] was “inactive” in each case.
Take `CC(=O)Nc1ccc(OCCOCCOc2ccc(NC(C)=O)cc2)cc1`: the Potency entry in assay [1] and in assay [2] was “inactive” each time.
Regarding `CCCC(CCC)C(=O)O`, the Potency entry in assay [1] and in assay [2] was “inactive” in each case.
Turning to `Cc1cc(CCCOc2c(C)cc(-c3noc(C(F)(F)F)n3)cc2C)on1`, the Potency entry in assay [1] and in assay [2] was “inactive” throughout.
`OC/C=C/CO`: the Potency entry in assay [1] and in assay [2] was “inactive” throughout.
Regarding `COc1ccc2c(c1)c(CC(=O)O)c(C)n2C(=O)c1ccc(Cl)cc1`, the Potency entry in assay [1] and in assay [2] was “inactive” each time.
`CCOc1ccc2nc(N)sc2c1`: the Potency result in assay [1] and in assay [2] was “inactive” each time.
As to `O=C(CO)[C@@H](O)[C@H](O)[C@H](O)CO`, the Potency result in assay [1] and in assay [2] was “inactive” in each case.
On to `C=CCCCCCCCCC(=O)OCCCC`, for which the Potency entry in assay [1] and in assay [2] was “inactive” throughout.
For the molecule `CCCCC/C=C/C=C/C=O`, the Potency result in assay [1] and in assay [2] was “inactive” throughout.
As for `CCOc1ccc(NC(N)=O)cc1`, the Potency entry in assay [1] and in assay [2] was “inactive” in each case.
For `Cc1ncc([C@@H](CCCCCCc2ccc3c(n2)NCCC3)CC(=O)O)cn1`, the Potency entry in assay [1] and in assay [2] was “inactive” in each case.
Consider `NNc1nc(-c2ccc(N)cc2)cs1`, for which the Potency entry in assay [1] and in assay [2] was “inactive” each time.
